# Screens: PubChem, several laboratories
# UBC13 inh: blocks human UBC13 polyubiquitin chain formation. inhibition, % at 20 µM. P61088. TR-FRET. 330,000 compounds, 0.47% hits; in the data active = inhibition above about 45%, passing the limit was not always enough
# Target sequence (P61088 whole entry, looked up): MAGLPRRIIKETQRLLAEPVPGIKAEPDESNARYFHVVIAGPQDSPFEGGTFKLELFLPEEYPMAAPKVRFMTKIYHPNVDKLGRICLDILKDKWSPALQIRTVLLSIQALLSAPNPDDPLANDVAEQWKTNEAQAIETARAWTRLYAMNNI
# MEKK3 PB1 HTS: MEKK3-MEK5 PB1 interaction, increase or decrease. bead-based flow cytometry, Alexa488-MEK5 binding to MEKK3; actives lie on both sides; 0 = blocked by unlabeled MEK5, 100 = vehicle. binding response (% of control), % at 10 µM. 290,000 compounds, 1.4% hits;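 active = binding response more than 3 SD above or below the average of its plate-row segment, actives on both sides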;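 also: Alexa488 bead fluorescence after subtracting the streptavidin-only scavenger bead signal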
# MEKK2 mut-MEK5: signal of MEK5 binding to mutant human MEKK2 PB1 domain. AID 1530. 290,000 compounds, 0.35% hits. percent response, % at 10 µM. bead flow cytometry, Alexa488-MEK5 binding to MEKK2 mutant; in the data active = percent response above about 24%, passing the limit was not always enough
# ATG4B inh: ATG4B (human) cysteine protease inhibition | Q9Y4P1 | ATG4B cleavage of LC3-PLA2, NBD-HPC fluorescence, 1 h | inhibition, % at 8.33 µM | 340,000 compounds, 0.51% hits; in the data active = inhibition above about 40%
# Target sequence (Q9Y4P1 whole entry, looked up): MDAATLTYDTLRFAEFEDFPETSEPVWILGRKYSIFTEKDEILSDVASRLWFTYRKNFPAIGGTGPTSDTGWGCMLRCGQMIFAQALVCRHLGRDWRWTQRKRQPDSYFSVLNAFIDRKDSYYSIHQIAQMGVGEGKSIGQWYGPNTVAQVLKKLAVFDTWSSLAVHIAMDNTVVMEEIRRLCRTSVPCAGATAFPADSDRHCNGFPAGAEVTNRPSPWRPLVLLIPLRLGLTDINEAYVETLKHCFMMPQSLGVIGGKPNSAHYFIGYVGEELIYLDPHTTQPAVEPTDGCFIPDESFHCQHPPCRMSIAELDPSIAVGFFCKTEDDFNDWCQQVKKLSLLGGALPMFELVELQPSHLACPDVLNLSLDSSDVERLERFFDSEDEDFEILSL
# MEKK2 WT-MEK5: raises or lowers MEK5 binding to wildtype human MEKK2 PB1 domain. Q9Y2U5. bead flow cytometry, Alexa488-MEK5 binding to MEKK2 WT; actives lie on both sides. binding response (% of control), % at 10 µM. 290,000 compounds, 1.1% hits. AID 1531; in the data active = binding response below about 67% or above about 130%
# PREPL inhibitor: inhibits the human prolyl oligopeptidase-like enzyme; Q4J6C6; recombinant PREPL, fluorescence polarization activity-based probe; inhibition, % at 5.96 µM; 320,000 compounds, 0.68% hits; AID 2751; in the data active = inhibition above about 43%
# MEKK2wt confirm: raises or lowers MEK5 binding to wildtype human MEKK2, retest; shares compounds with MEKK3 PB1 HTS; bead flow cytometry, Alexa488-MEK5 binding to MEKK2 WT; actives lie on both sides; binding response (% of control), % at 10 µM; 5,900 compounds, 2.4% hits; AID 1892; in the data active = binding response below about 16% or above about 210%; inactive = in between
# MEKK2mut confirm: signal of MEK5 binding to mutant human MEKK2, retest. shares compounds with MEKK3 PB1 HTS. bead flow cytometry, Alexa488-MEK5 binding to MEKK2 mutant. percent response, % at 10 µM. 5,900 compounds, 2% hits. AID 1893; in the data active = percent response mostly above about 71%, no sharp cut-off; inactive = mostly below about 38%;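 also: higher means compound restores mutant binding toward wildtype level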
# MEKK3-MEK5 inh: confirmation of inhibitors of MEK5 binding to human MEKK3; shares compounds with MEKK3 PB1 HTS; bead flow cytometry, Alexa488-MEK5 binding to MEKK3; stronger effect = lower value; binding response (% of control), % at 10 µM; 5,900 compounds, 1.8% hits;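 active = binding response below 72% of control, or above a set upper limit, though filed actives all read lower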
# Hits are given with their value; . = inactive; / = not tested or not shown; [ ] = remark or other dose. In the library only some 3.1% were active in any assay of this set; here they are far more common.
SMILES,UBC13 inh,MEKK3 PB1 HTS,MEKK2 mut-MEK5,ATG4B inh,MEKK2 WT-MEK5,PREPL inhibitor,MEKK2wt confirm,MEKK2mut confirm,MEKK3-MEK5 inh
CCc1ccc(C(O)(CNCc2ccccc2)c2ccccc2)cc1 (stereo unspecified),.,.,26,.,.,/,.,.,.
COc1cc(NC2c3ccccc3C(=O)N2Cc2ccccc2Cl)cc(OC)c1 (stereo unspecified),.,135,.,.,.,.,.,.,.
N#C/C(=C(/O)COc1ccccc1)c1nc2ccccc2s1,.,.,.,.,.,.,/,/,/
Fc1ccccc1-c1csc(=Nc2cccnc2)n1CCCn1ccnc1,.,137,.,.,.,.,.,.,.
Cc1ccc(C(=O)N[C@H](C(=O)OCC(=O)NC2CCS(=O)(=O)C2)C(C)C)cc1 (stereo partly specified),.,132,.,.,.,.,.,.,.
Cc1nn(C)c(Nc2ccc(Br)cc2)c1Br,.,.,271,.,/,.,.,.,.
O=C(O)c1ccc(N/N=C/c2ccc(-c3cc(Cl)ccc3Cl)o2)cc1,.,.,.,.,.,.,/,/,/
Cc1nn(C)c(C(=O)N2CCN(C(=O)c3ccco3)CC2)c1Br,.,.,.,.,34[inhibitor],.,.,.,.
CCCC1=C(C(=O)OCC)C(c2ccc(OC)c(C)c2OC)C(C#N)=C(N)O1 (stereo unspecified),.,.,.,.,.,.,/,/,/
CCc1nc2c(oc3ccccc32)c(=O)[nH]1,.,.,.,.,.,.,/,/,/
S=C(NC1CCCCC1)N(CCc1ccccc1)CCc1ccccc1,.,.,51.0,.,.,.,.,.,.
O=c1c2c(-c3ccc([N+](=O)[O-])cc3)ccnc2[nH]n1-c1ccccc1,.,.,.,.,.,.,/,/,/
O=C(NCc1ccc(F)cc1)c1ccc(CS(=O)Cc2ccccc2Cl)o1 (stereo unspecified),.,.,.,.,.,.,/,/,/
COc1cc(OC)cc(C(=O)Nc2ccc3c(c2)COC3=O)c1,.,.,.,.,.,.,/,/,/
Cc1ccccc1NC(=O)CSc1ccsc1[N+](=O)[O-],.,.,.,.,.,.,/,/,/
CC(=O)c1c(C)[nH]c(C(=O)Nc2ccc(F)cc2F)c1C,.,.,.,.,.,.,/,/,/
C#CCOCCOCCOCCNc1nc(N2CCN(C(=O)[C@H](CCCCN)n3cc([C@@H](N)CO)nn3)CC2)nc(N2CCN(C(=O)[C@H](Cc3cc4ccccc4[nH]3)n3cc([C@@H](N)CO)nn3)CC2)n1,109.6,.,.,/,139.0,.,.,.,.
COc1ccc(NC(=S)N2CCc3ccccc32)cc1OC,.,.,.,.,.,.,/,/,/
FC(F)(F)c1cccc(NC(=S)NNC(=S)Nc2cccc(C(F)(F)F)c2)c1,.,.,.,/,.,.,/,/,/
CCCCCc1cc(=O)oc2c(C(CCN3CCCCC3)c3ccc4c(c3)OCO4)c(OC)cc(OC)c12 (stereo unspecified),.,.,50,.,203,.,226,73,.
CCOC(=O)Cc1csc(N/N=C/c2ccccc2)n1,.,154,.,.,.,.,.,.,.
Cc1ccc(S(=O)(=O)N2c3ccccc3CC2C)cc1 (stereo unspecified),.,.,.,.,.,.,/,/,/
O=C(COC(=O)c1ccc(S(=O)(=O)N2CCc3ccccc3C2)cc1)NC1CCS(=O)(=O)C1 (stereo unspecified),.,50[inhibitor],.,.,.,.,.,.,.
Cc1cccc(NC(=O)c2cc3n(n2)C(C(F)(F)F)CC(c2ccc4c(c2)OCO4)N3)c1 (stereo unspecified),.,.,.,.,.,.,/,/,/
O=C(c1ccccc1)N1CCN(Cc2ccccc2)CC1,.,.,.,.,.,.,/,/,/
SMILES,UBC13 inh,MEKK3 PB1 HTS,MEKK2 mut-MEK5,ATG4B inh,MEKK2 WT-MEK5,PREPL inhibitor,MEKK2wt confirm,MEKK2mut confirm,MEKK3-MEK5 inh
C#Cc1ccc([C@H]2C=C(C(=O)N3CCN(Cc4ccc5c(c4)OCO5)CC3)O[C@@H](OCC)[C@@H]2CCCO)cc1,.,.,.,.,.,.,/,/,/
NNc1cc(C(=O)O)ccc1Cl,.,55[inhibitor],.,.,61[inhibitor],.,.,.,.
Cc1cc(C(=O)NC2=NCCS2)c2ccccc2n1,.,132,.,.,.,.,.,.,.
Cc1ccccc1CNC(=O)C(=O)NCC1CCCN1S(=O)(=O)c1cccs1 (stereo unspecified),.,/,/,.,/,/,/,/,/
O=C(Cc1ccc([N+](=O)[O-])cc1)Nc1nnc(C2CC2)s1,.,171,.,.,.,.,.,.,.
CC(C)=CCCC1(C)C=Cc2c(c(C)cc3c2[nH]c2cc(O)ccc23)O1 (stereo unspecified),.,.,.,.,.,.,/,/,/
Cc1ccc(C(=O)Nc2cccnc2)cc1S(=O)(=O)N1CCCCCC1,.,.,.,.,.,.,/,/,/
COCCn1c(SCC(=O)Nc2nnc(C)s2)nnc1-c1ccoc1C,.,129,.,.,.,.,.,.,.
Cc1ccc(S(=O)(=O)NC(=O)Nc2nnc(C)s2)cc1,.,0.0[inhibitor],.,.,0.0[inhibitor],.,.,.,.
COCCNC(=O)CN(C(=O)CCC(=O)Nc1ccccn1)c1ccccc1OC,.,.,.,.,.,.,/,/,/
Brc1ccc(-c2nnc(-c3cccnc3)c3conc23)cc1,.,80[inhibitor],.,.,.,.,.,.,.
COCCN(CCOC)C(=O)CSc1ccc(S(=O)(=O)N2CCN(C)CC2)cn1,.,/,/,.,/,.,/,/,/
Cc1ccc(S(=O)(=O)/N=C(\N)c2ccc(Cl)cc2)cc1,/,.,.,.,.,/,/,/,/
COc1cc(CNCc2cccnc2)ccc1OCC(=O)NC(C)(C)C,.,.,.,.,.,.,/,/,/
CC(C)N(C(=O)CSc1nnc(Cc2ccc3c(c2)OCO3)n1C)C(C)C,.,.,.,.,.,.,/,/,/
Cc1cc(C(=O)NCC(c2ccco2)N2CCCC2)c2ccccc2n1 (stereo unspecified),.,/,/,.,/,.,/,/,/
COCc1nnc(NC(=O)CCc2ccccc2)s1,.,2.0[inhibitor],.,.,2.0[inhibitor],.,.,.,.
OCCNC(=S)NCCc1ccccc1,.,132,.,.,.,.,.,.,.
